Screening data from PubChem.
GC-A act: GC-A (human) enzyme activation | P16066 | HEK293 GC-A cells, cGMP TR-FRET, EC30 ANP; 0% at EC30 ANP, 100% saturating ANP | activation, % at 10 µM | 0.14% of 370,000 active | AID 1671463; in the data active = activation above about 40%
Efflux pump mplx: inhibitors of Candida antifungal efflux pumps expressed in yeast | inhibition, % at 10 µM | AID 485275 | S. cerevisiae Candida pump triplex, Nile Red efflux | 0.44% of 330,000 active;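 active = plate passing quality check with inhibition over a set limit, or well fluorescence over plate mean plus 4 SD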;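 note: Nile Red retained in pooled yeast measured as flow cytometry median fluorescence; 0% = buffer negative control and 100% = Enniatin B positive control; higher means more Nile Red kept so more efflux inhibition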
NSD2 inh: blocks human histone methyltransferase NSD2; 0.54% of 310,000 active; NSD2 peptide methylation, AlphaScreen, 120 min; inhibition, % at 12.5 µM; in the data active = inhibition above about 50%
NPR2 activator: GC-B (human) receptor activation; HEK293-GC-B cells, CNP EC30, cGMP TR-FRET; 0% at EC30 CNP, 100% saturating CNP; activation, % at 10 µM; AID 1920062; 0.11% of 370,000 active;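 active = activation at 10 µM reaching about 35% in either raw or pattern-adjusted values, limit read from the data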
Rce1 inh: inhibitors of yeast Ras-converting enzyme; yeast membranes, quenched prenylated peptide cleavage fluorescence; 0.27% of 290,000 active; Q03530; calls only; AID 2563;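 active = fall in fluorescence gain of 50% or more versus controls, with final raw signal at or below 3038400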;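 note: plate controls were neutral control wells for no effect and wells lacking membranes for full effect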
V-ATPase pHluor: regulators of yeast V-ATPase proton transport; response, % at 10 µM; 0.37% of 350,000 active; S. cerevisiae, pHLuorin cytosolic pH fluorescence; AID 504577; in the data active = response mostly above about 7.3%, no sharp cut-off; inactive = mostly below about 5.4%; note: actives read high
Cmpd fluor yeast: compound fluorescence in yeast efflux pump counter-screen; AID 588517; 4% of 1,700 active; shares compounds with Efflux pump mplx; S. cerevisiae AD/pABC3, flow cytometry; fluorescence ratio to DMSO, % at 10 µM;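 active = fluorescence ratio to DMSO above its plate's cutoff, the plate mean ratio plus 5 SD, cut at about 210% in these data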;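 note: unstained yeast with no Nile Red so the signal is compound autofluorescence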
CaMdr1 efflux inh: Candida Mdr1 efflux pump inhibition | AID 588518 | S. cerevisiae AD/CaMDR1, Nile Red efflux, flow cytometry | shares compounds with Efflux pump mplx | 1% of 1,700 active | inhibition, % at 10 µM; in the data active = inhibition above about 26%;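 note: 0% = DMSO vehicle and 100% = reference inhibitor; higher means more Nile Red retained so more efflux inhibition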
CaCdr2 efflux inh: blocks the Candida albicans Cdr2 efflux pump in yeast | shares compounds with Efflux pump mplx | S. cerevisiae AD/CaCDR2, Nile Red retention, flow cytometry | Nile Red retention ratio vs DMSO, % at 10 µM | 4% of 1,700 active; in the data active = Nile Red retention ratio vs DMSO above about 190%;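 note: higher ratio means more blocking of Cdr2 efflux of the dye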
Cdr1 pump inh: Candida Cdr1 efflux pump inhibition | shares compounds with Efflux pump mplx | S. cerevisiae AD/CaCDR1, Nile Red efflux, flow cytometry | inhibition, % at 10 µM | 1% of 1,700 active | AID 588522;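 active = inhibition above the screen-wide mean plus twice its standard deviation, cut at about 32% in these data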
VATPase regulator: modulates yeast V-ATPase proton transport. shares compounds with V-ATPase pHluor. S. cerevisiae pHLuorin cytosolic pH. response, % at 10 µM. 2% of 980 active; in the data active = response above about 24%;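 note: plate controls were vehicle wells for no effect and positive control wells for full effect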
Alpha artifact: AlphaScreen assay artifact in NSD2 counter-screen; shares compounds with NSD2 inh; 9.4% of 1,500 active; AID 1053174; AlphaScreen artifact counterscreen, preloaded methylated H4 peptide; AC35, µM (doses to about 10 µM), without a hit: at the highest dose activity change, negative = signal loss; call rule not given here
* hit, by the source's call; i = inactive; · = no result shown; + = active, no number; ! = not confirmed by another sample. Compounds with a hit are over-represented: about 1.6% of the library has one in this group of screens.

SMILES | GC-A act | Efflux pump mplx | NSD2 inh | NPR2 activator | Rce1 inh | V-ATPase pHluor | Cmpd fluor yeast | CaMdr1 efflux inh | CaCdr2 efflux inh | Cdr1 pump inh | others
COc1ccc(N2C(=O)NC(=O)/C(=C\c3ccccc3[N+](=O)[O-])C2=O)cc1 | 7 | 0 | 3 | 2 | i | 0 | · | · | · | ·
CCCCn1c(NC(=O)c2ccc(Br)o2)c(C(=O)OCC)c2nc3ccccc3nc21 | -2 | 0 | · | 6 | i | -2 | · | · | · | ·
CCc1ccc2c(CN3CC=C(c4ccccc4)CC3)cc(=O)oc2c1 | -5 | 10* | · | -2 | i | -3 | 107 | 0 | 101 | 0
CCC(C)NC(=O)c1c(N)n(Cc2ccc3c(c2)OCO3)c2nc3ccccc3nc12 (stereo not drawn) | 6 | 0 | 7 | 22 | i | -7 | · | · | · | ·
CN1C(=O)/C(=C\c2ccc(Br)s2)C(=O)NC1=S | 20 | 0 | 3 | 12 | i | 21* | · | · | · | · | VATPase regulator=97*
COc1ccc(NC(=O)N2CCC3(CC2)OCCO3)cc1OC | 3 | 11* | -3 | -1 | i | -3 | 103 | 0 | 108 | 0
O=C(O)CCn1cc(C=C2C(=O)NC(=S)NC2=O)c(-c2cccc(Cl)c2)n1 | 1 | 0 | 8 | -2 | i | 8.0* | · | · | · | · | VATPase regulator=-1
CCN(CC)C(=O)c1ccc(NC(=O)COc2ccc([N+](=O)[O-])cc2Cl)cc1 | 2 | 19* | -1 | -1 | i | 3 | 116 | 0 | 119 | 0
CC(c1ccccc1)n1cc(C(=O)NC2CCCC2)nn1 (stereo not drawn) | 3 | · | -3 | 7 | · | · | · | · | · | ·
O=c1[nH]c(=O)n(CC2CCCO2)c(O)c1/C=C1\C=Nc2ccccc21 (stereo not drawn) | 3 | 2.6*! | 26 | -6 | i | 6 | 103 | 0 | 89 | 0
Cc1cc(N2CCNC[C@H]2C)ccc1N1CCN[C@H](C)C1 | 2 | · | · | 2 | · | · | · | · | · | ·
C[C@H]1CN([C@@H](C)CO)C(=O)CCCn2cc(nn2)CO[C@@H]1CN(C)C(=O)Oc1cccc2ccccc12 | 3 | · | · | 4 | · | · | · | · | · | ·
N#CCC[C@@H]1CC[C@]2(CCCN(Cc3ccncc3)C2)O1 | 2 | · | · | 0 | · | · | · | · | · | ·
c1ccc2c(c1)[nH]c1cnccc12 | 5 | 0 | · | 0 | i | 1 | · | · | · | ·
Cc1cccc(C(=O)Nc2ccc(Cl)cc2C(=O)c2ccccc2)c1 | -6 | 0 | -10 | -6 | i | 9.0* | · | · | · | · | VATPase regulator=-1
O=[N+]([O-])c1ccc(N2CCCCCC2)c2nonc12 | -2 | 0 | 0 | 0 | i | 0 | · | · | · | ·
CN(C)c1ccc(-[n+]2c(-c3ccccc3)cc(-c3ccccc3)cc2-c2ccccc2)cc1 | -41 | · | 45 | -18 | · | 0 | · | · | · | ·
C[C@]12CCC3C(CCC4=CC(O)CC[C@@]43/C=N/O)C1(O)CCC2C1=CC(=O)OC1 (stereo partly drawn) | 6 | 20* | -1 | -3 | i | -1 | 102 | 0 | 100 | 0
O=C(O)CCn1cc(C=C2C(=O)NC(=O)NC2=O)c(-c2ccc(Br)cc2)n1 | 1 | -2 | 5 | -7 | i | -2 | · | · | · | ·
COc1ccc2c(c1)/C(=C/c1cnc[nH]1)C(=O)N2 | -10 | 0.8* | · | -14 | i | -4 | 106 | 0 | 93 | 0
Cc1ccc(-c2cc(-c3ccc(C)cc3)[n+](-c3ccccc3)c(-c3ccc(C)cc3)c2)cc1 | · | 34* | · | · | + | -2 | 105 | 20 | + | 15
Cc1cccc(C2=NCC(=O)N(CC(=O)NCc3ccco3)c3sc4c(c32)CCCC4)c1 | -20 | 0 | 15 | -7 | i | 3 | · | · | · | ·
COc1ccc(C2=NCC(=O)N(CC(=O)NCc3ccco3)c3sc4c(c32)CCCC4)cc1 | -20 | 0.8* | · | -9 | i | 1 | 113 | 0 | 100 | 0
OC1CN2CCC(O)C2C(O)C1O (stereo not drawn) | 1 | · | · | 2 | · | · | · | · | · | ·
C[N+](C)(C)CC(=O)Nc1ccc(Cl)cc1C(=O)c1ccccc1 | 1 | 0 | 0 | 1 | i | 3 | · | · | · | ·
SMILES | GC-A act | Efflux pump mplx | NSD2 inh | NPR2 activator | Rce1 inh | V-ATPase pHluor | Cmpd fluor yeast | CaMdr1 efflux inh | CaCdr2 efflux inh | Cdr1 pump inh | others
Cc1[nH]c2ccccc2c1C(=O)C(=O)N1CC2CC(C1)c1cccc(=O)n1C2 (stereo not drawn) | -1 | 0 | · | 4 | i | 9.1* | · | · | · | · | VATPase regulator=-1
O=C1NC(=O)C(CCc2ccncc2)(CCc2ccncc2)C(=O)N1C1CCCCC1 | -13 | 1.0* | -1 | -6 | i | -1 | 77 | 0 | 121 | 0
CCCCCCn1c(=O)c(C(=O)Nc2c(C)n(C)n(-c3ccccc3)c2=O)c(O)c2ccccc21 | -11 | 0 | -1 | -1 | i | 11* | · | · | · | · | VATPase regulator=2
O=C(NC1CN2CCC1CC2)c1ccc(Cl)cc1 (stereo not drawn) | 3 | · | · | -7 | · | · | · | · | · | ·
CC(C)(C)Cc1nnc(NC(=O)COc2ccc(Cl)cc2Cl)o1 | 1 | · | -4 | -5 | · | · | · | · | · | ·
CCCCn1c(NS(=O)(=O)c2ccccc2)c(C(=O)OCC)c2nc3ccccc3nc21 | 3 | 0 | 99* | 0 | i | 0 | · | · | · | · | Alpha artifact=-2%
O=C(NCCN1CCC2(CC1)C(=O)NCN2c1ccccc1)c1cccnc1Cl | -1 | · | -4 | -1 | · | · | · | · | · | ·
Cc1c2ccncc2c(C)c2c1[nH]c1ccccc12 | · | 5.6* | · | · | i | -2 | 118 | 0 | 96 | 0
CCNC(=S)NCCC1=c2ccccc2=N/C1=C\c1c(O)n(C)c(=O)n(C)c1=O | 12 | 0 | 55* | 14 | i | -5 | · | · | · | · | Alpha artifact=1%
C[C@H]1CNCCN1c1ccc(N2CC[C@H](O)C2)c(C#N)c1 | 0 | · | · | 4 | · | · | · | · | · | ·
COC(=O)C1=C(c2cccc(C#N)c2)C[C@@H]2CC[C@H]1N2C(=O)NCC1CC1 | 1 | 2.5* | · | 2 | · | -5 | 100 | 0 | 104 | 0
CN1CCN(c2ncnc3c2cnn3C)CC1 | -4 | 0 | 76* | -2 | i | 4 | · | · | · | · | Alpha artifact=-4%
COc1ccc2c(CN3CC=C(c4ccccc4)CC3)cc(=O)oc2c1 | -1 | 0 | 2 | -1 | i | 7 | · | · | · | ·
